D2 ag-1 – D2 dopamine receptor (human) agonism; AID 485358; P14416; HEK293 T-REx D2 cells, calcium flux agonist mode; 340,000 tested, 0.53% active; activation, % at 2 µM;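 active means activation over 3 SD above normal in the single-dose calcium agonist read, cut at about 30% in these data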
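In this primary screen, compounds producing a positive calcium signal within 180 s of addition to tetracycline-induced, force-coupled HEK293 Trex D2 cells are flagged; cells are dye-loaded with a no-wash calcium kit beforehand.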
D2 PAM-1 – human D2 receptor positive allosteric modulation | DiscoveRx D2 beta-arrestin cells, luminescence, 90 min; 100% = 57 uM dopamine signal | potentiation, % (no concentration beside the values) | 360,000 tested, 0.23% active | AID 624464; in the data active means potentiation above about 50%; inconclusive means mostly about 30% to 49%
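D2 cells co-treated with compound plus 50 nM dopamine (EC20) for 90 min at 37 deg C to detect potentiation. Beta-arrestin recruitment was read as enzyme-fragment luminescence after 1 h at ambient temperature. Full response was set by 57 uM dopamine.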
D2 antagonist – D2 dopamine receptor (human) antagonism; HEK293 TREx D2 cells, calcium flux, dopamine EC80; inhibition, % at 10 µM; 340,000 tested, 2% active; AID 485344; in the data active means inhibition above about 30%; inactive means below that, where a call was filed
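Inhibition of EC80 dopamine-driven calcium flux, recorded kinetically, defines activity here; cells are a tetracycline-induced HEK293 T-REx line expressing force-coupled D2.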
D2 ag-2 – human D2 receptor agonism in beta-arrestin assay; P14416; DiscoveRx PathHunter D2 beta-arrestin, luminescence, 90 min; 100% = 57 uM dopamine signal; activation, % (concentration not given with the values); 360,000 tested, 0.084% active; in the data active means activation above about 40%; inconclusive means between about 15% and that limit
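DiscoveRx PathHunter D2 beta-arrestin cells (2,100/well) attached overnight, then compound-stimulated 90 min at 37 C in HBSS/10 mM HEPES/0.1% Tween-20 buffer; beta-galactosidase complementation read by luminescence after 1 h at ambient temperature. Dopamine 57 uM final (EC100) as control.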
D2 PAM-2 – positively modulates the human D2 dopamine receptor allosterically; 340,000 tested, 0.34% active; HEK293 T-REx D2, calcium flux, EC20 dopamine potentiation; P14416; potentiation, % at 10 µM;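 active means potentiation over 3 SD above the plate norm, cut at about 30% in these data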
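Using a no-wash calcium dye in inducible, force-coupled HEK293 Trex cells expressing D2, we tracked fluorescence each second for 180 s after compound, then for 180 s after EC20 dopamine to detect augmented signalling.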
D3 ag – D3 receptor agonism confirmed, beta-arrestin readout; shares compounds with D2 ag-1; DiscoveRx D3 beta-arrestin cells, luminescence, 90 min; Potency, µM (doses to about 76.9 µM), usual class: activators; 2,300 tested, 4% active; AID 720506; further: nearly all actives have a fitted effect of over 70% in size
Target sequence (P35462 whole entry, looked up): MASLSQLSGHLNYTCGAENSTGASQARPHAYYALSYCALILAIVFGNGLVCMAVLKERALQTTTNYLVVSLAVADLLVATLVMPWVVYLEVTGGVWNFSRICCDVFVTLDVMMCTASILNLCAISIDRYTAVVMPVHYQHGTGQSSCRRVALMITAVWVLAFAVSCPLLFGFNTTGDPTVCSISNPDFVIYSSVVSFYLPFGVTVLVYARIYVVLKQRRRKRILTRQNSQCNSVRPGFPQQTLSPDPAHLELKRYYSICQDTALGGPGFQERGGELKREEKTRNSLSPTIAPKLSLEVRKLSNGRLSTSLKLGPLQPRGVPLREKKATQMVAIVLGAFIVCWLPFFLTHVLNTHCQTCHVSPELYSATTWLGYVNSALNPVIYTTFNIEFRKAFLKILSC
D2 ag-3 – activates human D2 dopamine receptor in D3 counterscreen. shares compounds with D2 ag-1. DiscoveRx PathHunter D2 beta-arrestin, luminescence, 90 min; response scale: percent relative to full dopamine signal. Potency, µM (doses to about 76.9 µM), most hits filed as activators. 2,300 tested, 5.9% active. AID 720507; further: nearly all actives have a fitted effect of over 70% in size
A number is an active result; n = inactive; u = inconclusive; x = not tested or not shown. In the library only some 2.4% were active in any assay of this set; here they are far more common. Unless noted, the call rests on the fitted dose curve; in most records, active means well fitted activation curve with a large enough effect; inconclusive means small, poorly fitted or top-dose-only effect; inactive means flat fitted curve, though single readings scatter.

SMILES	D2 ag-1	D2 PAM-1	D2 antagonist	D2 ag-2	D2 PAM-2	D3 ag	D2 ag-3
Cc1ccc(NC(=O)CSc2nnc(-c3cc4occc4n3C)n2-c2ccccc2C)c(C)c1	n	x	x	x	n	x	x
CN(CCOc1cccc2ccccc12)Cc1ccccc1	x	n	x	u	n	n	n
Cc1nnc(NCc2ccc(F)cc2)c2c1nnn2Cc1ccccc1Cl	n	x	x	x	n	x	x
CC1CN(CN2C(=O)c3ccccc3C2=O)CC(C)O1 (stereo not given)	n	n	n	n	n	x	x
Cc1ccc(-c2nc3cc(NC(=O)C(C)C)ccc3o2)cc1	n	n	n	n	n	x	x
CCCCN(CC)CCCNC(=S)Nc1ccc2nc3n(c(=O)c2c1)CCCCC3	86	n	60	n	n	n	n
COc1cc(-c2ccno2)ccc1S(=O)(=O)N1CCN(c2ccccc2)CC1	x	x	x	x	n	x	x
Cc1ccc(S(=O)(=O)NCCC(=O)Nc2ccc(C)cc2C(=O)c2ccccc2)cc1	n	n	n	n	n	n	n
C=CCn1c(-c2cc(OC)cc(OC)c2)n[nH]c1=S	n	n	n	n	n	x	x
CC(C)c1ccc(CNc2nc(-c3ccco3)nn2S(=O)(=O)c2ccc3ccccc3c2)cc1	n	x	x	x	n	x	x
CN1C(=O)/C(=C/c2ccc(OCc3ccc(F)cc3)cc2)N(C)C1=S	x	n	x	n	x	x	x
CCOc1ccc(CN2CCN(Cc3cccc4c3OCO4)CC2CCO)cc1 (stereo not given)	n	n	n	n	n	x	x
CN1CCC(=C2c3ccccc3CC(=O)c3sccc32)CC1	n	n	n	n	n	x	x
COCCCNC(=O)CSc1nc2cc3c(cc2c(=O)n1CCCCCC(=O)NCc1ccc(OC)cc1)OCO3	n	x	x	x	n	x	x
CCOC(=O)c1cccc(NC(=O)c2cnccn2)c1	x	n	x	n	n	n	n
Cn1cnc(S(=O)(=O)N2CCC(C(=O)Nc3ccc(OC(F)(F)F)cc3)CC2)c1	n	x	x	x	n	x	x
COCc1c(C(=O)N2CCN(Cc3ccc4c(c3)OCO4)CC2)oc2ccccc12	70	n	70	46	n	n	10µM
O=c1oc2ccc3ccccc3c2cc1-c1nnc(Nc2ccc(F)cc2)s1	n	x	x	x	n	x	x
O=C1C(Nc2ccccc2)=C(N2CCCCC2)C(=O)c2ccccc21	n	n	n	n	n	x	x
CSc1c(CC(=O)Nc2ccccc2C(F)(F)F)n(Cc2ccccc2)c2ccccc12	n	n	n	n	n	n	n
O=C(NCc1ccccc1)c1nncc(-c2ccccc2)n1	n	n	n	n	n	n	n
Cc1ccc(S(=O)(=O)N2CCN(C(=O)COC(=O)c3ccc([N+](=O)[O-])o3)CC2)c(C)c1	n	n	n	n	n	n	n
O=C(CN1CCN(c2ccccn2)CC1)Nc1ccc2ccccc2c1	n	n	n	n	n	n	n
Cc1ccc2c(c1)N(C(=O)CCC(=O)N1CCN(c3ccccn3)CC1)CC(C)O2 (stereo not given)	50.0	n	n	n	n	n	n
Cc1ccc(S(=O)(=O)N(Cc2cccnc2)Cc2cc3ccccc3[nH]c2=O)cc1	n	n	93.9	n	n	n	n
SMILES	D2 ag-1	D2 PAM-1	D2 antagonist	D2 ag-2	D2 PAM-2	D3 ag	D2 ag-3
Cc1nn2c(C)c(C(=O)NCc3ccco3)cnc2c1-c1ccccc1	n	x	x	x	n	x	x
O=C(Nc1ccccc1)c1nc[nH]c1C(=O)NCc1ccccc1	n	n	n	n	n	n	n
O=C(c1ccc(N2CCCC2=O)cc1)N1CCN(c2ccccc2F)CC1	55.1	n	n	n	n	u	n
O=C(CCC1CCCC1)N1CCC(N2CCN(c3ccccc3)CC2)CC1	53	n	77	n	n	n	n
C/C(CC(=O)Nc1ccc2c(c1)OCCO2)=N\NC(=O)COc1ccccc1C	n	n	n	n	n	x	x
CC(=O)c1cccc(NC(=O)C(C)OC(=O)c2ccc(-n3cnnn3)cc2)c1 (stereo not given)	n	n	n	n	n	x	x
COc1ccccc1C(=O)NCCN1CCN(c2ccccc2)CC1	71.9	u	82.5	u	n	u	u
CNC(=O)c1ccc(NC(=O)CC2SC(N3CCCC3)=NC2=O)cc1 (stereo not given)	n	n	39	n	n	n	n
CC(C)N(Cc1nc(-c2ccccc2)no1)C(=O)c1ccc(Cl)cc1	51	n	n	n	n	n	n
c1ccc(CN2CCN(c3nc(-c4ccccc4)nc(-n4ccnc4)n3)CC2)cc1	n	n	n	n	n	x	x
CCNc1nc(C#N)nc2c1ncn2-c1cc(F)cc(F)c1	n	x	n	x	n	n	n
CCC(=O)NC(C)C(c1cccs1)N1CCN(Cc2ccccc2)CC1 (stereo not given)	45	n	n	n	n	n	n
Cc1ccn2c(NC3CCCCC3)c(C(C)C)nc2c1	n	n	n	n	n	x	x
O=c1[nH]cc(NCCc2ccccc2)c(=O)[nH]1	38.0	n	n	n	n	n	n
CC(OC(=O)c1cc[n+]([O-])cc1)C(=O)Nc1ccc(C(N)=O)cc1 (stereo not given)	n	n	n	n	n	n	n
NC(=O)NC(=O)COC(=O)[C@H](Cc1ccccc1)NC(=O)c1cccs1	n	n	n	n	n	n	n
CC1CCCC(NC(=O)COC(=O)c2ccc3ncsc3c2)C1C (stereo not given)	x	n	x	n	x	n	n
OCc1cnc(SCc2ccccc2)n1Cc1ccccc1	n	n	n	n	n	x	x
CCCc1cc(N2CCN(c3ccccc3F)CC2)n2cnnc2n1	n	x	x	x	n	x	x
O=C(NCC(c1ccco1)N1CCN(c2ccccc2F)CC1)C(=O)NC1CC1 (stereo not given)	n	n	33	n	n	u	u
CCOc1ccc2c(c1)c(=O)c(C(=O)c1ccc3c(c1)OCO3)cn2Cc1ccc(F)cc1	n	x	x	x	n	x	x
COc1cccc(N2CCN(C(=O)c3c4c(nc5ccccc35)C(=O)N(C3CCCCC3)C4)CC2)c1	n	x	x	x	n	x	x
CCCOc1ccc(CNC(=O)c2[nH]c3cc(OC)ccc3c2Sc2ccccc2)cc1	n	x	x	x	n	x	x
CC(CCC(=O)O)C1CCC2C3CCC4C[C@H](O)CCC4(C)C3CC(=O)C12C (stereo not given in full)	52	n	n	n	n	n	n
O=C(CNS(=O)(=O)c1ccccc1)OCc1cccc([N+](=O)[O-])c1	41	n	n	n	n	n	n
COc1ccc(C(=O)N2CCC(N3CCN(c4ccccc4)CC3)CC2)cc1OC	41	n	n	n	n	n	n
COc1ccc(NC(=O)CN2CCN(c3ccccc3)CC2)cc1	54.1	n	50.0	n	n	n	n
O=C(c1cccs1)N1CCN(Cc2cccc([N+](=O)[O-])c2)CC1	71	n	38	n	n	n	u
CC(=O)Nc1ccc(S(=O)(=O)N2CCN(c3cc(C(F)(F)F)ccn3)CC2)cc1	n	n	n	n	n	x	x
